# Screening data from PubChem.
# Mtb FBA inh: Mtb FBA enzyme inhibitors, primary screen, biochemical, fluorescence, strain H37Rv; Fructose-bisphosphate aldolase (Mycobacterium tuberculosis (strain ATCC 25618 / H37Rv)), …; purified M. tuberculosis FBA, fluorescence read-out; inhibition, % at 1 µM; actives 2.3% (n = 360,000); AID 588726, 2011; in the data active means inhibition above about 27%;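 further: 0% = vehicle and 100% = reference inhibitor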
# RecA splice inh: Mtb RecA intein splicing inhibitors, primary screen, biochemical, fluorescence, HTS; cell-free RecA intein splicing; inhibition, % (no concentration beside the values); actives 0.75% (n = 290,000); AID 2221, 2009; in the data active means inhibition above about 30%;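 further: 0% = vehicle wells and 100% = reference inhibitor control wells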
# Target sequence (P9WHJ3 whole entry, looked up, canonical isoform): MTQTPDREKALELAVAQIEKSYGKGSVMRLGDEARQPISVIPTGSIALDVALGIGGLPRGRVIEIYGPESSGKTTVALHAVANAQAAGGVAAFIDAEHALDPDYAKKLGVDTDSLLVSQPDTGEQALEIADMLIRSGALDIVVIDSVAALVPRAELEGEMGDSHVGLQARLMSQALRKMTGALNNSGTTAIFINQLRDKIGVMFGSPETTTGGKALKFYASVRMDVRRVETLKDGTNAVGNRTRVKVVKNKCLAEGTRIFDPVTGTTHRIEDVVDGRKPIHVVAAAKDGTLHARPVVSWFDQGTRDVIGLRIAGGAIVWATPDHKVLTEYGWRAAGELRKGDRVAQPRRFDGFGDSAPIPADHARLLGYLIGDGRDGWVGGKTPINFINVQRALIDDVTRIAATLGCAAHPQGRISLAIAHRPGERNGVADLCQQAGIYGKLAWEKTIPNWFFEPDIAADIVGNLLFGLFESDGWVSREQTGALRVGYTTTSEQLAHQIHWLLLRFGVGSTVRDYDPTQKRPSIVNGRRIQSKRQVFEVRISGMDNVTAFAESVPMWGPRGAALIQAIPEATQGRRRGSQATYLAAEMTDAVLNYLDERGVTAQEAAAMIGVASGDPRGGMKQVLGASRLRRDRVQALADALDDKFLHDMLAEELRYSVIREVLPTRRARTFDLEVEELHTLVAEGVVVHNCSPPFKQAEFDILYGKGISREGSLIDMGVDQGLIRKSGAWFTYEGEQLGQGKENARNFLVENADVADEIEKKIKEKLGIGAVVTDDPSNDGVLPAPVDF
# GDH-TPI inh: GDH-TPI coupling enzyme inhibitors, primary screen, artefact control for M. tuberculosis FBA inhibitor project, biochemical, absorbance, full deck | GDH-TPI coupled enzyme counterscreen, NADH absorbance | inhibition, % at 4.8 µM | actives 1.2% (n = 360,000) | AID 588335, 2011; in the data active means inhibition above about 30%;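 further: 0% = DMSO wells and 100% = wells lacking the enzyme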
# PrPC TRFRET: inhibitors of human cell surface prion protein PrPC, primary screen, cell-based, TR-FRET; Major prion protein (Homo sapiens), P04156; TR-FRET read-out; inhibition, % at 13.8 µM; actives 0.43% (n = 370,000); in the data active means inhibition above about 24%; further: 0% = median of the test wells and 100% = reference compound wells
# BJeLR lethal: MLPCN primary cell-based screen for lethality selective to Ras in HRASV12 cells. inhibition, % (no concentration beside the values). BJeLR (HRASV12) viability, CellTiter-Glo ATP luminescence, 48 h. actives 0.17% (n = 300,000). AID 1554, 2009; in the data active means inhibition above about 50%
# PrPC confirm: confirmation of inhibitors of cell surface human prion protein, confirmation, cell-based, TR-FRET; AID 743200, 2013; inhibition, % at 13.8 µM; actives 65% (n = 1,500); shares compounds with PrPC TRFRET; cell surface PrPC level; in the data active means inhibition above about 25%
# LD9 cytotox: cytotoxicity in LD9 cells, cytotoxicity control for cell surface PrPc inhibitor project, cell-based, luminescence, high throughput; shares compounds with PrPC TRFRET; luminescence viability; inhibition, % at 13.8 µM; actives 29% (n = 1,500); AID 743201, 2013; in the data active means inhibition above about 9.5%
# Active calls of the source: *; . = no result shown; ! = not confirmed by another sample. Only some compounds are listed: those with a hit (about 4.2% of all), similar ones and a draw of the others.
SMILES,Mtb FBA inh,RecA splice inh,GDH-TPI inh,PrPC TRFRET,BJeLR lethal,PrPC confirm,LD9 cytotox
CCNC(=O)N1CCCC(C(=O)c2ccc3cc(OC)ccc3c2)C1 (stereo unspecified),15.6,2.1,2.7,9.4,-2.3,.,.
COc1ccc(S[C@]2(C(=O)NCCc3ccccc3)CC(=O)N[C@@H]2c2ccc(OC)cc2)cc1,.,.,.,6.9,.,.,.
Cc1ccc(-c2cc(-c3ccc(C)o3)nc(N)c2C#N)cc1,18.9,-4.5,11.9,-11.7,4.3,.,.
OCC1SC(O)C(O)C(O)C1O (stereo unspecified),.,.,.,2.9,.,.,.
c1cnc2c(c1)ccc1cccnc12,3.4,1.9,1.2,25.1*,56.1*!,25.4*,14.3*!
Cc1ccc(/C=N/Nc2nc3ccccc3[nH]2)s1,1.0,9.1,39.3*,27.0*,-4.8,10.1,5.0
Cc1c(C(=O)NCc2ccc3c(c2)cc(C)n3C)cccc1[N+](=O)[O-],2.2,-1.7,8.6,34.3*,-2.6,7.5,-1.8
CCc1nc(SCC(=O)NNC(=O)C2CCCCC2)c2ccccc2n1,1.3,4.9,5.3,60.3*,4.6,114.2*,-8.6
COc1ccccc1N(C(=O)c1ccncc1)c1nc(-c2ccc([N+](=O)[O-])cc2)cs1,-0.3,5.0,22.3,26.1*,-0.4,37.6*,-3.1
CC(C)(C)C(=O)CSc1nnc(SCc2cccc3ccccc23)s1,.,.,.,3.9,.,.,.
COc1ccc([N+](=O)[O-])c(S(=O)(=O)c2ccccc2)n1,0.7,9.4,11.1,52.4*,4.0,-4.3,94.9*
COc1ccc(CCNc2ncnc3c2oc2ccccc23)cc1OC,-1.1,1.1,7.9,26.9*,2.4,27.2*,20.2*
Cc1ccc(C(=O)Nc2nc(-c3ccccn3)cs2)cc1S(=O)(=O)N1CCOCC1,-0.5,.,16.8,24.6*,.,22.6,2.7
CC(=O)c1cn(CC(=O)Nc2ccccc2F)c2ccccc12,0.7,.,-0.8,14.7,-2.8,.,.
Cc1cc(N2CCN(CCO)CC2)n2nc(C)nc2n1,.,.,.,0.7,.,.,.
COC(=O)CSc1ccnc2cc(Cl)ccc12,3.1,1.4,0.7,68.1*,12.5,91.9*,-6.0
CC(C)C1N=C(NC(=O)OCc2ccccc2)NC1=O (stereo unspecified) (tested in a mixture with another compound),.,.,.,3.8,.,.,.
O=C(O)CSc1ccnc2cc(Cl)ccc12,-2.1,1.2,20.0,47.2*,5.8,90.3*,3.9
C[C@@H]1C[C@H]2O[C@@H]2/C=C\C=C\C(=O)Cc2cc(O)cc(O)c2C(=O)O1,.,.,.,81.2*,.,47.7*,61.2*
CCN(C(=O)C1CCCN(c2nnc(-n3cccc3)s2)C1)c1ccccc1C (stereo unspecified),.,.,.,9.4,.,.,.
COc1ccc(C[C@H]2NC[C@H](O)[C@H]2OC(C)=O)cc1,6.9,-1.2,3.6,88.7*,81.8*,102.0*,47.5*
O=C(NC1CCCCCC1)c1cc(S(=O)(=O)N2CCOCC2)ccc1N1CCCCC1,2.1,4.8,21.9,28.0*,-2.7,17.9,-2.8
Cc1cc2cc(CNC(=O)c3cccc([N+](=O)[O-])c3)ccc2n1C,-3.1,-0.4,5.3,36.8*,8.2,-5.3,-4.7
CN(C)c1ccc(Sc2ccc3nc(N)nc(N)c3c2)cc1,1.0,.,-0.4,32.9*,.,34.9*,15.4*
Cc1ccc2nc(-c3ccc(NC(=O)COC(=O)c4ccc(Br)o4)cc3)sc2c1,21.1,.,24.7,-2.5,.,.,.
SMILES,Mtb FBA inh,RecA splice inh,GDH-TPI inh,PrPC TRFRET,BJeLR lethal,PrPC confirm,LD9 cytotox
O=C(OCC(=O)N1CCN(c2ccccc2)CC1)c1ccccc1OC(F)F,-0.4,-1.8,-5.8,4.2,6.0,.,.
COC(=O)c1c(-c2ccc(OC)cc2)c2c(c3c4cc(OC)ccc4n(C(=O)c4ccccc4)c13)C(=O)N(C)C2,.,.,.,-1.7,.,.,.
COC(=O)[C@H](C(C)C)N(Cc1cn(Cc2ccc(C)cc2)nn1)S(=O)(=O)c1ccc(F)cc1Br,.,.,.,2.4,.,.,.
CCC(Sc1ncnc2sc(C)c(C)c12)C(=O)OC (stereo unspecified),1.3,-2.1,13.7,79.7*,-1.4,106.2*,-1.6
O=C(NCc1ccccc1Cl)C1CCC(CNS(=O)(=O)c2cccc3cccnc23)CC1 (stereo unspecified),.,.,.,39.1*,.,49.6*,0.5
COC(=O)c1cn(-c2ccc3c(c2)[C@]2(CC(=O)N(C)C2c2ccccc2)C(=O)N3CC(C)C)nn1 (stereo partly specified),.,.,.,-5.3,.,.,.
O=C(Nc1ccc2c(c1)OCO2)c1cc(C2CCCN(C(=O)C3CCCCC3)C2)on1 (stereo unspecified),2.8,.,1.3,33.3*,.,24.3,-4.4
O=C(NC1CCCCN(Cc2cccc(C(F)(F)F)c2)C1=O)c1ccc(F)c(F)c1 (stereo unspecified),.,.,.,8.1,.,.,.
O=c1c(-c2n[nH]c(=S)n2-c2ccccc2)cccn1Cc1cccc(Cl)c1,-1.7,1.4,2.8,-0.5,-7.9,.,.
CC(C)=CCC[C@@]1(C(=O)O)[C@H]2CC=C(CO)[C@@H]1CC/C(C)=C/CC/C(C)=C/C2,.,.,.,24.4*,.,27.1*,11.8*
CCCCNc1cccc2c1S(=O)(=O)N[C@@H](CC(C)C)CO2,.,.,.,12.2,.,.,.
Cc1coc2cc3oc(=O)c(CC(=O)N4C[C@H]5C[C@@H](C4)c4cccc(=O)n4C5)c(C)c3cc12,20.3,-1.5,2.9,5.8,-2.6,.,.
COc1ccccc1CNC(=O)NC1CCN(CC(=O)Nc2ccc3c(c2)OCCO3)CC1,.,.,.,4.1,.,.,.
C[C@@H]1CN(c2ccc(N3CCNC[C@H]3C)cc2C#N)C[C@H](C)O1,.,.,.,-7.5,.,.,.
O=C(O)c1cc(O)c2c(c1)[C@H]([C@H]1c3cc(C(=O)O)cc(O)c3C(=O)c3c(O[C@@H]4O[C@H](CO)[C@@H](O)[C@H](O)[C@H]4O)cccc31)c1cccc(OC3O[C@H](CO)[C@@H](O)[C@H](O)[C@H]3O)c1C2=O (stereo partly specified),-6.2,-2.9,10.1,91.0*,-15.3,12.2,0.5
Nc1ccc2nn(-c3cc([N+](=O)[O-])ccc3O)nc2c1,-1.0,8.6,17.9,-9.6,10.9,.,.
CC(=O)O[C@@H]1C=C[C@@H](C#Cc2ccc(C(C)(C)C)cc2)O[C@@H]1COC(=O)NCc1ccccc1,.,.,.,-3.5,.,.,.
CCCc1cc(=O)n2[nH]c(-c3ccco3)nc2n1,12.2,-1.1,2.5,-6.9,-0.1,.,.
O=C(O)CSc1ncnc2sc3c(c12)CCC3,14.1,1.0,-5.6,46.6*,-1.0,50.4*,-4.8
Cc1ccccc1NC1=NCC(c2ccc([N+](=O)[O-])cc2)S1 (stereo unspecified),-2.3,3.3,1.6,45.7*,13.3,44.1*,2.2
O=C1NC[C@H](CCCCN2C[C@H](Cc3ccc(O)cc3)N(CC3CCCCC3)C(=O)C2=O)N(CC2CCCCC2)C1=O,.,.,.,25.4*,.,23.9,-0.9
